About 83,000 compounds went through this panel and 20% of them were active in at least one assay; those are over-represented in the sample as a whole.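 Single-concentration screen, 48 h exposure, 96-well plates. Endpoint: percent growth. Below 10 = active.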 A number with no mark means an inactive call. The source made the active and inactive calls.
What was measured:
Assay in all cases: NCI-60 one-dose screen, 48 h (100 = growth as untreated, 0 = no growth, -100 = all killed)
[1] = tested on: BT-549 breast; settings: 10 µM unless noted
[2] = tested on: MDA-MB-435 melanoma; settings: 10 µM unless noted
[3] = tested on: SW-620 colon; settings: 10 µM unless noted
[4] = tested on: MCF7 breast; settings: 10 µM
[5] = tested on: HCT-116 colon; settings: 10 µM unless noted
[6] = tested on: HCC-2998 colon; settings: 10 µM unless noted
[7] = tested on: KM12 colon; settings: 10 µM unless noted

Row | Structure (SMILES) | growth [1] | growth [2] | growth [3] | growth [4] | growth [5] | growth [6] | growth [7]
1 | COc1ccc(-c2nocc2-c2cccs2)cc1 | 105% | 101% | 99.4% | 97.3% | 103% | 118% | 104%
2 | COc1cc(C2CC(c3ccc(Nc4nc(NCCO)nc(N5CCOCC5)n4)cc3)=NN2c2cc(Cl)cc(Cl)c2)cc(OC)c1OC (centres undefined) | 75.3% | 49.6% | 81.6% | 15.3% | 33.1% | 63.4% | 37.6%
3 | CCN1C(=O)N(CC)C2C1NN=c1s/c(=C3\C(=O)N(CC(C)(C)C)c4ccccc43)c(=O)n12 (centres undefined) | 21.7% | -21.3% (active) | 42.8% | 20.2% | 7.62% (active) | 26.7% | 17.6%
4 | CNCCNc1nc2ccccc2c2c(=O)c3cccc(OC)c3sc12 | 73.1% | -72.7% (active) | -80.1% (active) | -67.5% (active) | -68.2% (active) | -52.3% (active) | -47.9% (active)
5 | COC(=O)c1c2c(c(C)[n+]([O-])c1C)C(=O)C(NCc1ccc(Br)cc1)=CC2=O | 62.3% | -77.4% (active) | 5.24% (active) | -20.1% (active) | 1.37% (active) | 14.4% | 15.2%
6 | O=c1c(-c2nc3ccccc3[nH]2)cc2ccccc2n1Cc1cn(Cc2ccc(F)cc2)nn1 | 22.4% | -37% (active) | 22.1% | 14.5% | -13.5% (active) | -14.5% (active) | 9.74% (active)
7 | O=S1(=O)CCN(Cc2ccccc2)CC1 | 95.7% | 97.6% | 103% | 104% | 88.4% | 101% | 93.9%
8 | COc1cccc(/C=C/C(=O)c2c(C)nc3ccccc3c2/C=C/c2ccccc2)c1OC | 29.4% | 15.1% | 13.2% | 13.9% | 4.08% (active) | 41.1% | 26.6%
9 | C=CCN1C(=O)/C(=c2\sc3n(c2=O)NC2C(N=3)N(CC)C(=O)N2CC)c2ccccc21 (centres undefined) | 48.6% | -7.64% (active) | 34.3% | 34.3% | 14.8% | 38% | 24.5%
10 | Cc1ccc(S(=O)(=O)c2c(COC(=O)c3cccc(C)c3)c(-c3ccccc3)nn2C)cc1 | 57.1% | -33.7% (active) | -37.2% (active) | -49.2% (active) | 0.235% (active) | 60% | 16.3%
11 | COc1ccc2oc(=O)cc(Cn3cc(Cn4cnc5c4c(=O)n(C)c(=O)n5C)nn3)c2c1 | 105% | 108% | 105% | 92.1% | 102% | 95.9% | 105%
12 | O=C(NC1CCN(Cc2ccccc2)CC1)c1cc2nc(-c3ccc(Cl)s3)cc(C(F)(F)F)n2n1 | 66% | -82% (active) | -6.12% (active) | -68.2% (active) | 28% | 84.2% | 37.1%
13 | Cc1ccc(Nc2nc(N)c3ccccc3n2)cc1Cl | 85.8% | 92.1% | 67.7% | 68.7% | 28.8% | 51.6% | 56%
14 | CC1(C)CC2(C)OC2C2(C1)N=NC(=Nc1ccccc1)O2 (centres undefined) | -19.1% (active) | 59.5% | 23% | 23.9% | 20% | 102% | 87.7%
15 | NCCNc1nc2ccccc2c2c(=O)c3cc(F)cc(Cl)c3sc12 | 84.8% | -95.2% (active) | -78.9% (active) | -91.6% (active) | -89.6% (active) | 16.2% | -82.6% (active)
16 | CCOC(=O)c1c(C=O)nc2ccccc2c1/C=C/c1ccc(Cl)cc1 | 99.6% | 101% | 103% | 78% | 82.4% | 110% | 96.1%
17 | Cn1c(C(=O)c2cccc3ccccc23)nc2ccccc21 | 13% | 17.4% | 22.4% | 15.6% | 22.7% | 6.79% (active) | 25.9%

— PubChem BioAssay (NCI)
